Source: PubChem (National Center for Advancing Translational Sciences (NCATS))
FEN1 inhibitor: human FEN1 inhibition. AID 588795. Potency, µM (titrated, usually from 114 µM), actives largely listed as inhibitors. actives 0.35% (n = 390,000). P39748. Recombinant FEN1 flap cleavage, fluorescence, 15 min; also: nearly all actives have a fitted effect of over 65% in size
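FEN1 at 10 nM, compound pretreatment for 15 min (room temperature), 50 nM final substrate to initiate; endpoint reads at 0 and 15 min; DMSO-only plates used as vehicle background.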
GCN5L2 inh: GCN5L2 (KAT2A) acetyltransferase inhibition; Q92830; GCN5L2 HAT assay, ThioGlo1 CoA-SH fluorescence; Potency, µM (titrated, usually from 58.9 µM), usual class: inhibitors; actives 0.21% (n = 390,000); AID 504327
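GCN5L2 (20 nM) in 50mM HEPES pH 7.5, 0.1mM EDTA, 0.01% Tween-20 preincubated 15 min with compounds at room temperature. Reaction started with H3(1-25) 75uM, acetyl-CoA 70uM, ThioGlo1 50uM; CoA-thiol fluorescence (Ex340/Em540) read at 0 and 20 min.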
APE1 inh: APE1 (human) endonuclease inhibition; recombinant APE1, TAMRA/BHQ-2 abasic DNA cleavage fluorescence; Potency, µM (top dose mostly 65.8 µM), most hits filed as inhibitors; actives 0.35% (n = 350,000); AID 2517; also: nearly all actives have a fitted effect of over 55% in size
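Incision of a quenched TAMRA/BHQ-2 THF abasic-site duplex (50 nM) by 0.75 nM APE1, after 15 min compound preincubation, measured as fluorescence increase over three 60 s reads. Values normalized to buffer, DMSO and NSC13755 control wells.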
PI5P4K alpha inh: PI5P4K alpha (human) kinase inhibition | AID 652105 | actives 1.2% (n = 330,000) | PI5P4Kalpha enzyme, ADP-Glo luminescence, 60 min; active compounds read low | max response, % | P48426; active = max response of -50% or lower; inconclusive = between -30% and -50%; inactive = -30% or higher; also: value at the top dose of about 77 µM
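Compounds were pin-transferred onto PI5P4Kalpha and substrate in HEPES pH 7.4 buffer with EGTA, CHAPS and 5% DMSO. ATP (5 microM final) started the reaction, which ran 60 minutes at room temperature before ADP-Glo detection.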
BLM inh: blocks DNA unwinding by human BLM helicase; P54132; recombinant BLM DNA unwinding, fluorescence dequenching; Potency, µM (highest dose often 56.1 µM), hits mostly inhibitors; actives 0.2% (n = 350,000); also: nearly all actives have a fitted effect of over 35% in size
Target sequence (P54132 whole entry, looked up): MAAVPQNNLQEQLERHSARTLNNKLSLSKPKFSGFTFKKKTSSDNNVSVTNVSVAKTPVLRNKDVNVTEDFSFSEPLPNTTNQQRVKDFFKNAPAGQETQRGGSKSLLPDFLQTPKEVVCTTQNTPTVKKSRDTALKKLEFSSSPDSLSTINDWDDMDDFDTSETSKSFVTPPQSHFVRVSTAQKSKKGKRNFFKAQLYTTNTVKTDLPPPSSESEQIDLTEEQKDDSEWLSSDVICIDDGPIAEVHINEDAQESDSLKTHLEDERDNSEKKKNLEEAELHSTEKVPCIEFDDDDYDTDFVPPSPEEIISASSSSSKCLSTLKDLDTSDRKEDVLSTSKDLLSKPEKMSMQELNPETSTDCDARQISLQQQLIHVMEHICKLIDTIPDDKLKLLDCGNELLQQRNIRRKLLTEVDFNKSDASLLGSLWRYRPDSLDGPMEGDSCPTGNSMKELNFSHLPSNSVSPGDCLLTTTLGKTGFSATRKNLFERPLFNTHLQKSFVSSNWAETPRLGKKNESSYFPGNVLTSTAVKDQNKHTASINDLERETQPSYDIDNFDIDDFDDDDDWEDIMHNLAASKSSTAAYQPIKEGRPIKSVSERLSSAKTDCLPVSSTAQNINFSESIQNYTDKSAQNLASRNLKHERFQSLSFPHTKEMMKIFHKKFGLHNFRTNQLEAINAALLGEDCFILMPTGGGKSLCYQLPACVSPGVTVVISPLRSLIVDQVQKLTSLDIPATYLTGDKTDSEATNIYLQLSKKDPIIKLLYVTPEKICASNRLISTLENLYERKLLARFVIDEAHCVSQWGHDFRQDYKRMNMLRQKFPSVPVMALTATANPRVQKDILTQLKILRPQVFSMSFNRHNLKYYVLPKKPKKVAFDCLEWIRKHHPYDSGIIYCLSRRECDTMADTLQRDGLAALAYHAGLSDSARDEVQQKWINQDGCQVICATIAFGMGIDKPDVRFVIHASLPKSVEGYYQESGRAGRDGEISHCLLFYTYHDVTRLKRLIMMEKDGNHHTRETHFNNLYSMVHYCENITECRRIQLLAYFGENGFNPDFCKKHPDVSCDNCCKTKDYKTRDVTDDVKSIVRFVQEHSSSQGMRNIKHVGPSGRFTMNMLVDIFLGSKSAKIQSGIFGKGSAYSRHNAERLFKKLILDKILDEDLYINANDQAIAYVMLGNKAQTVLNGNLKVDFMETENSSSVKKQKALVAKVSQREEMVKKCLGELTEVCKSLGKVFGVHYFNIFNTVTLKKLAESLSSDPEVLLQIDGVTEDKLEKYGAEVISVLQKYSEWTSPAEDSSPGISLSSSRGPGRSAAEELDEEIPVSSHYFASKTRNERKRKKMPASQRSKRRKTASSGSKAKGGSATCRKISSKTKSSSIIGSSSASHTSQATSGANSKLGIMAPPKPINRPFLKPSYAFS
RECQ1 inh: inhibitors of human RECQ1 DNA helicase | actives 0.54% (n = 240,000) | Potency, µM (doses to about 57.3 µM), most hits filed as inhibitors | RECQ1 DNA unwinding, red fluorescence kinetic read | P46063; also: nearly all actives have a fitted effect of over 30% in size
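50 nM RECQ1T1 preincubated 15 min with compound in Tris pH 8.0 buffer with MgCl2, DTT, Tween-20 and 2.5 ug/ml poly(dI-dC); started with 200 nM TAMRA/BHQ-2 forked duplex and 2 mM ATP. Unwinding read as fluorescence (525/598 nm), two reads 2 h apart.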
A number is an active result; n = inactive; u = inconclusive; x = no result shown; ! = not confirmed by another sample. Most compounds without a hit are left out; they make up all but 1.5% or so of the library. Unless noted, calls follow the shape of the dose curve; as a rule, active = well fitted curve in the direction sought with a large enough effect; inconclusive = small, poorly fitted or top-dose-only effect, or another doubt; inactive = no such curve, though single readings can be large; an effect the other way counts as inactive or inconclusive.

SMILES	FEN1 inhibitor	GCN5L2 inh	APE1 inh	PI5P4K alpha inh	BLM inh	RECQ1 inh
Nc1ccccc1Sc1ccc(C(=O)c2ccccc2C(=O)O)cc1[N+](=O)[O-]	n	20µM	n	-66	n	n
CCC(C)n1c(SCC(=O)Nc2ccccc2C(F)(F)F)nc2ccsc2c1=O (stereo not drawn)	n	n	n	x	n	n
O=[N+]([O-])c1ccc(N2N=C(c3ccco3)CC2c2ccccc2)cc1 (stereo not drawn)	n	2µM	n	n	n	n
O=c1c2cc([N+](=O)[O-])ccc2sn1-c1ccccc1	x	x	x	-99.6	x	x
CCCCCC(=O)N1CC2(CC(c3cccc(NC(=O)[C@@H]4CCC(=O)N4)c3)=NO2)C[C@@H]1C(N)=O (stereo partly drawn)	n	n	n	n	n	u
COc1ccccc1Nc1nc(NCc2ccco2)c2ccccc2n1	n	n	n	n	n	u
COc1ccc(C(CC(=O)N2CCOCC2)c2c(OC)cc(OC)c3c(-c4ccccc4)cc(=O)oc23)cc1 (stereo not drawn)	n	u	31.6µM!	u	22.4µM!	n
CCC1=NN2C(=N)/C(=C\c3ccc(OCCOc4ccc(NC(C)=O)cc4)cc3)C(=O)N=C2S1	n	n	n	n	n	x
CC1(C)Cc2c(sc3ncn4c(=S)[nH]nc4c23)CO1	n	22.4µM	n	-53.2	n	n
OCC[n+]1ccc(/C=C/c2c[nH]c3ccccc23)cc1	u	n	n	n	n	n
CN1/C(=C/c2cc[n+](C)c3ccccc23)C=Cc2ccccc21	45µM	n	n	n	u	u
CCOc1cccc(C=NNc2ccc(S(=O)(=O)Nc3ccccc3C(=O)O)cc2[N+](=O)[O-])c1O	n	n	n	u	x	x
COc1ccccc1-c1coc2cc(O)ccc2c1=O	x	25.1µM	n	x	n	n
COCCCCOc1cc2nc(N3CCCN(C)CC3)nc(NC3CCN(C)CC3)c2cc1OC	44.7µM	x	x	x	x	x
CC1CCCN(S(=O)(=O)c2ccc3c(c2)C(C)(C)C(=O)N3C)C1 (stereo not drawn)	n	28.2µM	n	n	n	x
COc1cc(/C=C(\C#N)C(N)=O)cc(CSc2nc3ccccc3s2)c1O	x	28µM	n	x	n	n
CC(C)(C)SCCNC(=O)CSCc1ccc([N+](=O)[O-])cc1	n	1.78µM	n	n	n	n
COc1ccc(-n2sc3ccc(F)cc3c2=O)cc1	u	2.82µM	n	-86.7	x	x
Cc1ccc(S(=O)(=O)N(C)CCCN(C)c2nc(-c3cccs3)nc3ccccc23)cc1	n	x	x	x	x	x
Cc1cc(/C=C2\C=Cc3ccccc32)cc(C)c1[N+](=O)[O-]	n	x	x	x	x	x
CC(=O)/C(C#N)=C1\NC(=O)C(Cc2cc(Cl)ccc2Cl)S1 (stereo not drawn)	n	n	n	-53.3	n	n
O=C(CCc1ccccc1)N/N=C/c1cccc(O)c1	n	n	n	n	n	n
C(=C\c1cnc2ccccc2n1)/c1ccc2c(c1)OCO2	n	x	x	x	x	x
O=c1c2ccccc2sc2c(CO)ccc(NCCN3CCCCC3)c12	40µM	x	x	n	x	x
Cc1cnc(C=NNC(N)=S)c2cccc(N)c12	u	x	x	-53.2	x	x
SMILES	FEN1 inhibitor	GCN5L2 inh	APE1 inh	PI5P4K alpha inh	BLM inh	RECQ1 inh
CC(C)(C)CC(C)(C)N=C1Nc2ccc(Cl)cc2N[C@]12C[C@H]1CCCC(=O)N3CC[C@@H](C2)[C@@H]13	n	x	x	x	x	x
CCCCCCC[n+]1c(/C=C/c2ccc(N(C)C)cc2)sc2ccccc21	35.5µM	x	x	x	x	x
COc1cccc(/C=N/Nc2cc(N3CCOCC3)ncn2)c1O	n	n	n	-97.7	n	x
O=C1C=C(c2ccc3cc[nH]c3c2)C[C@@H](c2ccc3c(c2)OCO3)C1	u	n	12µM	u	x	x
O=C(Nc1ccc(C(=O)Nc2ccc(C(=O)Nc3ccc(S(=O)(=O)O)c4cc(S(=O)(=O)O)cc(S(=O)(=O)O)c34)cc2)cc1)Nc1ccc(C(=O)Nc2ccc(C(=O)Nc3ccc(S(=O)(=O)O)c4cc(S(=O)(=O)O)cc(S(=O)(=O)O)c34)cc2)cc1	x	15.8µM!	7.94µM	x	n	6.31µM
COc1cc(/C=C2\SC(=S)N(NC(=O)c3ccccc3O)C2=O)ccc1O	u	n	n	-62	n	x
Cc1cc(N=Nc2c(O)c3ccccc3[nH]c2=O)ccc1N=Nc1ccc(C(=O)N(C)C)cc1	n	n	n	n	n	n
COc1cccc(-c2no[n+]([O-])c2C#N)c1	x	x	n	x	x	x
Oc1ccc(N=C/C=C/c2cccc(Br)c2)cc1-c1nc2ccccc2s1	n	n	n	-59	n	n
Nc1ccc(-c2cc(NC=O)c3ncc(-c4cccc(C(F)(F)F)c4)n3c2)cn1	x	x	x	-55	x	x
COc1ccc(CCn2c(=O)[nH]c3cc(C(=O)N4CCN(c5ccccc5)CC4)ccc3c2=O)cc1OC	n	n	n	n	n	n
CCOc1cc(/C=C2\C(=O)ON=C2c2ccccc2)ccc1OC	n	n	n	-63	n	x
O=C(Nc1ccc(Cl)cc1Cl)c1cccc(N2C(=O)C=CC2=O)c1	n	n	n	-51.1	n	n
COc1cc(/C=N/n2c(C3CCCCC3)n[nH]c2=S)cc(Br)c1O	n	n	n	-62	n	x
C=Cc1c(C)c2cc3nc(cc4[nH]c(cc5nc(cc1[nH]2)C(C)=C5CCC(=O)OC)c(CCC(=O)O)c4C)[C@@]1(C)C3=CC=C(C(=O)OC)[C@H]1C(=O)OC	x	x	n	x	x	x
C=CCn1c(SCc2cc([N+](=O)[O-])cc3c2OCOC3)nc2cc(C(=O)O)ccc2c1=O	n	n	n	-74	n	n
COc1cc(S(=O)(=O)Nc2ccc(C)cc2)ccc1N=Cc1c(C)c(C#N)c(=O)n(C)c1O	n	n	n	n	n	n
Cn1c(-c2ccccc2)cc(=O)c2ccccc21	n	n	n	x	n	n
CC1(C)Cc2c(sc3ncn(N)c(=N)c23)CO1	n	n	n	n	n	n
CCOc1cc2c(c3c1C(c1ccccc1)N(S(=O)(=O)c1ccc(C)cc1)C3)C(=O)C=CC2=O (stereo not drawn)	x	x	x	-84.7	x	x
CCS(=O)(=O)N1Cc2ccccc2CC1C(=O)Nc1ncc(C)s1 (stereo not drawn)	n	n	n	n	n	n
CC(=O)Nc1ccc2c(O)cc(S(=O)(=O)O)cc2c1	u	x	x	n	x	x
O=C(Nc1nnc(Cc2ccccc2)s1)C1CCN(C(=O)c2cccs2)CC1	n	x	x	x	x	x
N#CN=c1snc(-c2ccccc2Cl)n1-c1ccc(F)cc1	n	x	x	x	x	x
CC(C)(C)C1=CC(=O)C(=O)C(C(C)(C)C)=C1	71µM	u	n	u	n	n
SMILES	FEN1 inhibitor	GCN5L2 inh	APE1 inh	PI5P4K alpha inh	BLM inh	RECQ1 inh
CCc1nnc(N/N=C/c2ccc(O)c(OC)c2)n1N	n	n	n	n	n	x
NC(=O)COC(=O)c1ccc(Cl)c(S(=O)(=O)N2CCCCCC2)c1	n	n	n	n	n	n
Cc1cc(Cl)ccc1OCC(=O)Nc1cccc(-c2nc3ccccc3o2)c1	n	x	x	x	x	x
Nc1cn(C2OC(CO)C(O)C2O)c(=O)[nH]c1=O (stereo not drawn)	n	n	18.9µM	n	n	x
CN(C)C(=O)c1ccc(N=Nc2c(O)c3ccccc3[nH]c2=O)cc1	n	x	x	-75.9	x	x
Cc1ccc(S(=O)(=O)N(CC(O)Cn2c3ccccc3c3ccccc32)c2cccc(C(=O)N(C)C)c2)cc1 (stereo not drawn)	89.1µM	n	x	x	n	x
CCC(Sc1nc(-c2cccc(OC)c2)c(C#N)c(=O)[nH]1)C(=O)Nc1nnc(C(C)C)s1 (stereo not drawn)	n	n	n	u	n	n
CC1=C(C(=O)OCc2ccccc2)C(c2cccc(Cl)c2Cl)NC(=O)N1CCCCCC(=O)O (stereo not drawn)	n	n	n	n	n	x
